Molecules are shown by their SMILES. In all, about 190,000 compounds went through this assay and about 810 (0.43%) were called active. This is one part of a sample in which actives are shown more often than they occur. Values without a mark were called inactive. Rule as the data show it: active = inhibition above about 50%; inactive = the rest.

The target in this assay is Mannose-6-phosphate isomerase (Homo sapiens) (UniProt P34949). Kind of assay: MPI enzyme activity inhibition – biochemical, fluorescence intensity, coupled assay, primary screen (AID 1209).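 Also: plate controls were DMSO vehicle for no effect and wells lacking substrate for full effect.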 Conditions: purified PMI enzyme, at 20 µM, active compounds read high.
Chain of Mannose-6-phosphate isomerase (Homo sapiens) (P34949 whole entry, looked up): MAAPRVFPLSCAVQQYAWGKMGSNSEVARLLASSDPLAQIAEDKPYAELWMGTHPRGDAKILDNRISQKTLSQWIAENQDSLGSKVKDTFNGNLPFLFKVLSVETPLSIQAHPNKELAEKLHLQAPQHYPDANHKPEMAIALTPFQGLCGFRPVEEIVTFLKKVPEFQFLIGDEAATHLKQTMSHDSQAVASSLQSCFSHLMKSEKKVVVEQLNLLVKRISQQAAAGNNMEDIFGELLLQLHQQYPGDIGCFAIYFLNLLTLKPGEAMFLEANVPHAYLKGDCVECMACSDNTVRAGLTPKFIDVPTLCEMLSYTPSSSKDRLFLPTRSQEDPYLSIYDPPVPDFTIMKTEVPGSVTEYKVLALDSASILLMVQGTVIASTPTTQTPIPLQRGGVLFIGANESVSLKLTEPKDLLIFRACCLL
Take `O=C1COc2ccc(C(=O)c3ccccc3C(=O)O)cc2N1`: the inhibition was -8.8%.
Under `Cc1cc(C(=O)N/N=C/c2cc(N=Nc3ccccc3)ccc2O)n[nH]1` stands 4.9%; under `CC(C)(C)c1cc(CCC(=O)NN)cc(C(C)(C)C)c1O`, -6.6%.
Next, `NNC(=O)c1sc2cc(C(F)(F)F)cnc2c1-c1cccnc1`: 3.5%; `CN1CCc2cc3c(c4c2[C@H]1[C@H](O)c1ccccc1-4)OCO3`: 15.6%.
Next, `Cc1ccsc1C=C1C(=O)c2ccccc2C1=O`: 1.2%; `COc1cc(/C=C/C(=O)OCC(=O)Nc2cc(C(F)(F)F)ccc2N2CCOCC2)ccc1O`: 13%.
On to `COc1cccc(NC(=S)Nc2cccnc2)c1`, for which the inhibition was 10.6%.
Next, `CCN=c1scc(C)n1/N=C/c1ccc(O)c(O)c1O`: 82.5% (active).
Next, `CS(=O)(=O)N(CC(=O)NCC1CCCO1)c1cccc([N+](=O)[O-])c1` (stereo not given): -8.6%.
`CC[n+]1c(C)sc2cc(C)ccc21`: the inhibition is 77% (active).
Under `COC(=O)c1nn(-c2ccccc2)c(=O)cc1Oc1ccc(Cl)cc1` stands -15.5%.
As for `CCOC(=O)c1c(-c2ccc(C)cc2)csc1/N=C/N(C)C`, the inhibition was 12.2%.
Next, `COc1ccc(NC(=O)C(c2ccccc2)N(C)C(=O)CNC(C)=O)cc1` (stereo not given): -1.1%.
Take `NCCCNC(=O)c1ccc(/C=N/O)nc1`: the inhibition is 0.9%.
Next, `COC(=O)c1ccc(-c2nc(O)c3cnccn23)cc1`: -13.6%.
Next, `CCOC(=O)C1CCN(CCC(=O)Nc2ccc(Cl)cc2)CC1`: 7.1%; `CCCCOc1ccc(CSc2nnc(C)n2N)cc1[N+](=O)[O-]`: -8.7%.
As to `CCOC(=O)c1sc(N)c(C(N)=O)c1C`, the inhibition is 64.3% (active).
For `O=C(O)c1ccc(-c2nc(-c3ccccc3)cs2)cc1`, the inhibition was -11.3%.
Take `CCC(CC)NC(=O)COC(=O)CCC(=O)c1cccs1`: the inhibition is 4.9%.
Next, `COc1cc(C2NC(=O)NC(c3ccccc3)=C2C(C)=O)ccc1OCC#N` (stereo not given): 20.2%; `COc1ccc(CN2C(=O)NC3(CCOc4ccccc43)C2=O)cc1F` (stereo not given): 7.7%.
Next, `O=[N+]([O-])c1c(NCCO)cc(N2CCN(Cc3ccc4c(c3)OCO4)CC2)c2nonc12`: 55.4% (active); `O=C(NCc1ccncc1)Nc1cc(Cl)ccc1Cl`: 8.5%.
Next, `CCN(CC)CCCn1c(C)cc2c(c1=O)C(c1cc(OC)c(OC)cc1OC)C(C#N)=C(N)O2` (stereo not given): -0.8%; `Cc1c(N=C2C=C(Br)C(=O)C(Br)=C2)c(=O)n(-c2ccccc2)n1C`: 64.3% (active); `Cc1ccc(C)c(N2CCN(C(c3ccc(N(C)C)cc3)c3nnnn3C(C)(C)C)CC2)c1` (stereo not given): 12.6%.
Turning to `CCc1nn(C(C)C(=O)N2CCN(Cc3ccccc3)CC2)c(=O)c2cc3occc3n12` (stereo not given), the inhibition was 16.5%.
As to `CN1c2ccccc2N(C)C1(C)c1ccccc1`, the inhibition was 26.1%.
As for `COc1ccc(N2C(=O)/C(=C/c3cccs3)NC2=S)cc1`, the inhibition was 65.2% (active).
As for `Cc1nc(-c2ccc(O)c(O)c2)cs1`, the inhibition was 47%.
As to `NC(=O)c1c(NC(=S)Nc2ccc(F)cc2)sc2c1CCCC2`, the inhibition was 18.7%.
`CC(=O)Nc1ccc(C)c([N+](=O)[O-])c1`: the inhibition is -6.2%.
For the molecule `Nc1ccc(SCC(=O)Nc2cccc([N+](=O)[O-])c2)cc1`, the inhibition is -7.1%.
In the case of `O=C(Nc1ccc(S(=O)(=O)N2CCOCC2)cc1)c1ccc2c(c1)S(=O)(=O)c1ccccc1C2=O`, the inhibition is -4.6%.
As for `CC(=O)Nc1ccc(NC(=O)COc2c(C)cc(Br)cc2C)cc1`, the inhibition was 13.2%.
Regarding `O=Cc1ccc(O)c(O)c1`, the inhibition is 25.6%.
Next, `C=CCn1c(NC(=O)c2ccc(Br)o2)c(C(=O)OCC)sc1=S`: 50.7% (active); `Clc1ccc(-c2ccc(/C=N/Nc3cc(N4CCOCC4)nc(N4CCOCC4)n3)o2)cc1`: 47.2%; `N#CC1=C2SCN(Cc3ccco3)CN2C(=O)CC1c1ccc(Cl)cc1` (stereo not given): 28.7%.
Under `CCCCc1nc2c(=O)[nH]c3ccccc3c2o1` stands 0.8%; under `COc1ccc(Nc2nc(N)nc(CSC(=S)N3CCOCC3)n2)cc1`, -8.7%; under `COc1cc(CNc2ccc(N3CCCC3)cc2)ccc1OCc1ccccc1`, 86.4% (active).
Next, `COC(=O)[C@@]1(Cc2ccc(F)cc2)[C@H]2c3cc(C(=O)N4CCCC4)n(CCO)c3C[C@H]2CN1C(=O)c1ccccc1`: 1.6%.
As for `CC(C)c1nc(CN2CCCCC2)cc(=O)[nH]1`, the inhibition is 8.6%.
Regarding `COC(=O)c1c(NC(=S)Nc2cc(OC)c(Cl)cc2OC)sc2c1CCCCC2`, the inhibition is 25.1%.
Under `COc1ccc2nc(N=Nc3ccc(N(C)C)cc3)sc2c1` stands -5.8%.
Under `CCOC(=O)C1=C(C)NC(=O)CC1c1cc2c(cc1[N+](=O)[O-])OCO2` (stereo not given) stands 53.2% (active); under `NNC(=O)c1cccc(O)c1`, 10%.
Next, `Cc1ccc(C)c(NC(=S)Nc2cccc3cnccc23)c1`: 50.3% (active).
Turning to `N#C/C(=C\c1cccc(NC(=O)c2ccccc2Cl)c1)C(=O)NCCc1ccccc1`, the inhibition is 10.1%.
`CC(C)CC(=O)Nc1cccc(NC(=O)CC(C)C)n1`: the inhibition is -6.8%.
Under `Cc1onc(-c2ccccc2Cl)c1C(=O)NC(=S)NCCc1ccccc1` stands 11.7%.
For `Cc1cccc(C(C)C)c1NC(=O)COC(=O)Cc1ccsc1`, the inhibition was 9%.
Next, `COc1cccc(C(c2sc3ncnn3c2O)N2CCc3ccccc3C2)c1` (stereo not given): 40.6%; `CSc1ccc(/C=C/C(=O)c2ccc(NC(=O)Cc3ccccc3)cc2)cc1`: 15.3%; `CCCCNc1nc(NC)nc(Cl)c1SC`: 0.4%.
Next, `CCCCCNC(=O)c1ccc2c(=O)n(CCOC)c(=O)[nH]c2c1`: -5.7%; `CCOc1ccccc1NC(=O)c1ccc(NC(=O)c2ccco2)cc1`: -12.3%.
Next, `O=S(=O)(Nc1cccnc1)c1ccc(Cl)c(C(F)(F)F)c1`: 6%; `CN(C(=S)Nc1ccccc1)c1ccccc1`: 3.2%; `COC(=O)c1cn(C(=O)c2ccc(C)cc2)c2ccccc12`: 12.6%.
Turning to `O=C(/C=C/Sc1ccccc1)c1ccc(Cl)cc1`, the inhibition is -10%.
Next, `CCOc1ccc(NS(=O)(=O)c2ccc(NC(=S)NC(C)=O)cc2)cc1`: 4.1%; `Cc1ccccc1N=Cc1cccc(O)c1O`: 74.1% (active); `COc1ccc(C(=O)OCC(=O)NCCCc2ccccc2)cc1[N+](=O)[O-]`: 9.8%.
Under `O=C(CN1c2cccc3cccc(c23)S1(=O)=O)N1CCOCC1` stands 1%; under `Cc1cc(C)n2nc[n+](C)c2n1`, 72.6% (active); under `Cc1ccc(/C=C2/SC(=S)N(CCCC(=O)Nc3ccc(O)cc3)C2=O)cc1`, 22.7%.
Under `O=c1cc(O)c2sc(Nc3ccc(F)cc3)nc2[nH]1` stands 69.8% (active); under `COc1ccc(C(=O)Nc2nnc(Cc3cccs3)s2)cc1OC`, 7.8%; under `CC1=C/C(=N\OS(=O)(=O)c2ccccc2)C(C)=CC1=O`, 106% (active).
`CN(CC(=O)NC(=O)NCc1ccccc1)Cc1ccc(Cl)c(Cl)c1`: the inhibition was 14%.
Consider `COC(=O)c1ccc(COC(=O)C23CC4CC(CC(O)(C4)C2)C3)o1`, for which the inhibition is 1.1%.
For the molecule `CN(C)c1ccc(N=Cc2ccco2)cc1`, the inhibition was 44.6%.
Under `CN(C)S(=O)(=O)c1cccc(N2C(=O)CC3(CCCCC3)CC2=O)c1` stands 2%.
Under `COc1ccc(-c2csc(Nc3ccc(S(=O)(=O)Nc4cc(C)on4)cc3)n2)cc1C` stands 18.4%.
Under `COC(=O)c1ccc2c(=O)n(-c3ccccc3)c(=S)[nH]c2c1` stands 0.9%; under `Oc1ccc(Cl)cc1C=Nc1ccc2c3c(cccc13)CC2`, 50.8% (active).
`Clc1ccc(N/N=C/c2ccncc2)cc1Cl`: the inhibition is 5.3%.
Next, `CC1=CC(=O)C(C(C)C)=CC1=NC(=O)c1ccc(C)cc1`: 46.6%; `O=C(O)c1cccc(C(=O)O)n1`: 58% (active); `O=c1c2ccccc2oc2nc(-c3ccco3)n(-c3ccccc3)c(=O)c12`: 1.3%.
Under `NC(CO)C(=O)NNCc1ccc(O)c(O)c1O` (stereo not given) stands 78% (active); under `CC(=O)Oc1cccc(N2C(=O)c3ccc(C(=O)O)cc3C2=O)c1`, -31.5%.
Next, `CCN(CC)c1ccc(C2C(C(=O)OCCOC(C)C)=C(C)NC3=C2C(=O)CCC3)cc1` (stereo not given): 6.2%; `Cc1cccc2cc(C#N)c(SCc3nnc(-c4ccccc4[N+](=O)[O-])o3)nc12`: 11.1%; `OCCN(CCO)c1ccc(C(c2ccccc2Cl)c2ccc(N(CCO)CCO)cc2Cl)c(Cl)c1`: 22.1%.
With `CCOC(=O)C1CCN(C(=O)COc2ccc(Cl)cc2)CC1`, the inhibition was 0.2%.
On to `COC(=O)[C@H](CC(C)C)NC(=O)CCc1nnc(COc2ccccc2)o1`, for which the inhibition is -1.7%.
Under `c1ccc(Cc2nnc3n2N=C(c2ccccc2)CS3)cc1` stands 13.3%; under `CCOC(=O)c1cnc2ccc(C)cc2c1NCCO`, -0.9%.
Under `CCc1cc(C(=O)NNC(=S)Nc2ccccc2C)cs1` stands -8.6%; under `Cc1cc(-c2nsc(=O)o2)c(S(C)(=O)=O)s1`, 53.2% (active).
Under `CCC(C)(C)NC(=O)CN(Cc1ccc2c(c1)OCO2)C(=O)CCC(=O)Nc1nccs1` stands -5%; under `COc1ccc(NC(=O)c2ccc3c(c2)NC(=O)CS3)cc1S(=O)(=O)Nc1ccc(Br)cc1`, 54.5% (active).
As for `O=C(Cc1csc(NC(=O)c2ccc(F)cc2)n1)NO`, the inhibition is 0.3%.
Consider `COc1ccccc1/C=C/C(=O)Nc1cccc(S(=O)(=O)NC2=NCCCCC2)c1`, for which the inhibition was -3.7%.
With `CN(C)NC(=S)Nc1ccc2nc(-c3ccccn3)c(-c3ccccn3)nc2c1`, the inhibition is -8.4%.
Next, `CCOC(=O)c1cccc(C(=O)OCC)n1`: 7.8%; `CC(=O)c1cccc(NC(=O)NNC(=O)CCC(=O)Nc2ccc(C)c(C)c2)c1`: -12%.
For `N#Cc1cccc(N=Cc2c(O)ccc3ccccc23)c1`, the inhibition is 39.3%.
Next, `CC(C)Oc1ccc(OCCn2c(=S)[nH]c3c(N)ncnc32)cc1`: 54.9% (active); `COc1ccc2nc(NNC(=O)C3COc4ccccc4O3)sc2c1` (stereo not given): -43.9%.

The inhibition is the drop in the measured response relative to a control, in per cent.

The record behind these values is PubChem BioAssay AID1209 (Sanford-Burnham Center for Chemical Genomics, 2008).
